# Records with an inconclusive call do not appear. Activity calls are given as the source filed them. The calls were made as follows, unless noted: active = hit-call score of the fitted dose curve at least 0.9, where 1 is the maximum; inactive = score below 0.9.
# Legend:
# [1] = target: Paired box protein Pax-6 (Homo sapiens) (UniProt P26367); assay: ATG_Pax6_CIS: Attagene CIS-FACTORIAL HepG2 Assay for human Paired Box 6 (PAX6) (AID 2282956); settings: HepG2 CIS-FACTORIAL PAX6 reporter transcription, RNA readout; actives raise or lower the signal
# How it was run: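 Transient MRTU transfection of HepG2 → compound exposure 24 h → TriZol RNA, oligo(dT) RT → PCR, 6-FAM primer extension, HpaI cut → capillary electrophoresis; activity fitted both directions against DMSO.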
# [2] = ATG_PXRE_CIS: Attagene CIS-FACTORIAL HepG2 Assay for human Pregnane X Receptor Element (PXRE) (AID 2282957); settings: HepG2 Attagene CIS-FACTORIAL PXRE reporter, mRNA; actives raise or lower the signal
# How it was run: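 Transfect HepG2 with MRTUs (cis promoter elements); dose chemical, incubate 24 h; isolate RNA, RT with oligo(dT), PCR, 6-FAM label, HpaI cut, CE. Gain/loss fit vs DMSO.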
# [3] = ATG_PPRE_CIS: Attagene CIS-FACTORIAL HepG2 Assay for human Peroxisome Proliferator-activated Response Element (PPRE) (AID 2282958); settings: HepG2 PPRE cis-element reporter, Attagene transcription factor profiling; actives raise or lower the signal
# How it was run: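 Cells are first transfected transiently with the multiplexed reporter library, then dosed for 24 h. Total RNA is reverse-transcribed, amplified, fluorescently end-labeled and HpaI-cut before capillary electrophoresis; activity is fitted bidirectionally against DMSO controls.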
# [4] = ATG_Sox_CIS: Attagene CIS-FACTORIAL HepG2 Assay for human SRY-box transcription factor (SOX) (AID 2282960); settings: HepG2 Attagene cis-factorial SOX reporter, mRNA; actives raise or lower the signal
# How it was run: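 Transient MRTU transfection of HepG2; 24 h compound incubation; TriZol RNA, oligo(dT) RT, PCR, 6-FAM primer extension, HpaI cut, CE. Bidirectional fit, DMSO = baseline.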
# [5] = target: Transcription factor Sp1 (Homo sapiens) (UniProt P08047); assay: ATG_Sp1_CIS: Attagene CIS-FACTORIAL HepG2 Assay for human Specificity Protein 1 (Sp1) (AID 2282961); settings: HepG2 Sp1 cis-reporter transcription, actives raise or lower the signal
# How it was run: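 Endogenous Sp1 activity was gauged in human liver HepG2 cells bearing transfected reporter units under a cis-regulating promoter. After 24 h dosing, reporter mRNA was quantified by RT-PCR with capillary electrophoresis, and activity fitted bidirectionally versus DMSO.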
# [6] = ATG_SREBP_CIS: Attagene CIS-FACTORIAL HepG2 Assay for human Sterol Regulatory Element Binding (SREBP) (AID 2282962); settings: HepG2 Attagene cis-factorial SREBP reporter, mRNA; actives raise or lower the signal
# How it was run: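 Transfected HepG2 (cis-regulated reporter library, endogenous TFs) → compound 24 h → total RNA → oligo(dT) RT → reporter-specific PCR → FAM primer extension, HpaI cut → CE fluorescence. Fit bidirectional vs DMSO.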
# [7] = target: Signal transducer and activator of transcription 3 (Homo sapiens) (UniProt P40763); assay: ATG_STAT3_CIS: Attagene CIS-FACTORIAL HepG2 Assay for human Signal Transducer and Activator of Transcription 3 (STAT3) (AID 2282963); settings: HepG2, Attagene cis-factorial STAT3 reporter transcription; actives raise or lower the signal
# How it was run: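 HepG2 cells transiently transfected with cis-element-driven multiple reporter transcription units; after 24 h chemical exposure, reporter mRNA measured by RT-PCR, 6-FAM primer-extension labelling, HpaI digestion and capillary electrophoresis. Bidirectional fitting versus DMSO baseline.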
# [8] = ATG_TA_CIS: Attagene CIS-FACTORIAL HepG2 Assay for human TA Basal Promoter (AID 2282964); settings: HepG2 Attagene CIS-factorial TA basal promoter reporter; actives raise or lower the signal
# How it was run: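 Cis-factorial format in HepG2: reporters report endogenous factors, not chimeric Gal4 fusions. After 24 h treatment, reporter transcripts were measured by RT-PCR-capillary electrophoresis fluorescence, analysed bidirectionally versus DMSO.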
# [9] = ATG_TAL_CIS: Attagene CIS-FACTORIAL HepG2 Assay for human TAL Basal Promoter (AID 2282966); settings: HepG2 Attagene cis-factorial TAL promoter reporter; actives raise or lower the signal;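 also: background control endpoint measuring basal TAL promoter reporter mRNA not a specific factor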
# How it was run: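 Fluorescence of labelled reporter cDNA fragments, resolved by capillary electrophoresis, gave the readout. Human HepG2 liver cells carried transiently transfected cis-element reporter units and were treated for 24 hours; activity was fitted bidirectionally against DMSO.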
# [10] = ATG_TGFb_CIS: Attagene CIS-FACTORIAL HepG2 Assay for human Transforming Growth Factor (TGF) (AID 2282967); settings: HepG2 Attagene CIS TGFb reporter, mRNA transcription; actives raise or lower the signal
# How it was run: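 Multiplexed cis-reporter HepG2 system, 24 h treatment; mRNA induction read by fluorescence after RT-PCR and CE; DMSO negative control, bidirectional curve fitting.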
# [11] = ATG_VDRE_CIS: Attagene CIS-FACTORIAL HepG2 Assay for human Vitamin D Receptor Element (VDRE) (AID 2282968); settings: HepG2 VDRE cis-reporter transcription, actives raise or lower the signal
# How it was run: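 HepG2 cells transiently transfected with cis-element reporter units, dosed 24 h; reporter mRNA measured by RT-PCR, 6-FAM labeling, HpaI digestion and capillary electrophoresis. Activity fitted bidirectionally against DMSO baseline.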
# [12] = target: X-box-binding protein 1 (Homo sapiens) (UniProt P17861); assay: ATG_Xbp1_CIS: Attagene CIS-FACTORIAL HepG2 Assay for human X-box Binding Protein 1 (XBP1) (AID 2282972); settings: HepG2 XBP1 cis-element reporter, Attagene multiplex; actives raise or lower the signal
# How it was run: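 HepG2, transient MRTU transfection (cis-promoter driven), 24 h compound exposure. Total RNA → oligo(dT) RT → PCR → 6-FAM labeling → HpaI cut → CE. Bidirectional fit vs DMSO.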
# [13] = ATG_M_19_TRANS: Attagene TRANS-FACTORIAL HepG2 Assay for M19 Transcription Factor (Internal Marker) (AID 2282974; active = hit-call score of the fitted dose curve at least 0.9, where 1 is the maximum); settings: HepG2 Attagene TRANS-FACTORIAL M19 internal marker reporter
# How it was run: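 Cells: human HepG2, transiently transfected with multiplexed reporter transcription units. Exposure: 24 h. Detection: RT-PCR of reporter mRNA with capillary electrophoresis. Analysis: gain-of-signal vs DMSO.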
# [14] = ATG_TCF_b_cat_CIS: Attagene CIS-FACTORIAL HepG2 Assay for human T-Cell-Factor with beta-catenin (TCF/b-cat) (AID 2282965); settings: HepG2 TCF/beta-catenin cis-reporter transcription, actives raise or lower the signal
# How it was run: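 HepG2 cells transiently transfected with multiple cis-promoter-regulated reporter transcription units, so endogenous transcription factor activity is measured. Reporter mRNA read 24 hours after dosing by RT-PCR, fluorescent labelling and capillary electrophoresis; bidirectional fitting against DMSO.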
# [15] = ATG_RORE_CIS: Attagene CIS-FACTORIAL HepG2 Assay for human RAR-related Orphan Receptor Element (RORE) (AID 2282959); settings: HepG2 Attagene cis-factorial RORE reporter, mRNA; actives raise or lower the signal
# How it was run: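 Cells were HepG2 carrying transfected cis-regulated reporter constructs, dosed for 24 hours. Total RNA was reverse-transcribed and reporter cDNA amplified, fluorescently labeled and sized by capillary electrophoresis. Activity was fitted bidirectionally relative to DMSO.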
# [16] = target: Glucocorticoid receptor (Homo sapiens) (UniProt P04150); assay: ATG_GR_TRANS: Attagene TRANS-FACTORIAL HepG2 Assay for human Glucocorticoid Receptor (GR) (AID 2282978; active = hit-call score of the fitted dose curve at least 0.9, where 1 is the maximum;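 also: activators score as hits since higher reporter transcript over DMSO is fitted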); settings: HepG2 Attagene TRANS GR reporter, mRNA transcription
# How it was run: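 In this trans-factorial format, exogenous NR-GAL4 chimeric proteins in transfected HepG2 cells regulate GAL4-UAS reporter transcription. After 24 h treatment, reporter mRNA induction relative to DMSO is read by RT-PCR and capillary electrophoresis.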
# [17] = target: Estrogen-related receptor gamma (Homo sapiens) (UniProt P62508); assay: ATG_ERRg_TRANS: Attagene TRANS-FACTORIAL HepG2 Assay for human Estrogen-Related Receptor gamma (ERRg) (AID 2282977; active = hit-call score of the fitted dose curve at least 0.9, where 1 is the maximum;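 also: hits increase reporter signal over DMSO so potencies reflect activators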); settings: HepG2 Attagene TRANS reporter, ERRg transactivation
# How it was run: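 HepG2 cells transiently transfected with multiplexed GAL4-UAS reporter units and chimeric NR-Gal4 constructs were exposed to test chemicals for 24 h. Reporter mRNA was measured by RT-PCR, 6-FAM primer extension, HpaI digestion and capillary electrophoresis; gain-of-signal versus DMSO.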
# [18] = target: Bile acid receptor (Homo sapiens) (UniProt Q96RI1); assay: ATG_FXR_TRANS: Attagene TRANS-FACTORIAL HepG2 Assay for Farnesoid X Receptor (FXR) (AID 2282979; active = hit-call score of the fitted dose curve at least 0.9, where 1 is the maximum;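 also: hits raise reporter mRNA above DMSO so AC50 marks FXR activation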); settings: HepG2 Attagene TRANS FXR-GAL4 reporter transcription
# How it was run: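 Transient transfection of HepG2 with multiplexed GAL4-UAS reporter units; exogenous FXR-GAL4 chimera. Dose 24 h → TriZol RNA → oligo(dT) RT → PCR, 6-FAM primer extension, HpaI cut → CE. Gain vs DMSO.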
# Signal transducer and activator of transcription 3 (Homo sapiens), sequence (P40763 whole entry, looked up): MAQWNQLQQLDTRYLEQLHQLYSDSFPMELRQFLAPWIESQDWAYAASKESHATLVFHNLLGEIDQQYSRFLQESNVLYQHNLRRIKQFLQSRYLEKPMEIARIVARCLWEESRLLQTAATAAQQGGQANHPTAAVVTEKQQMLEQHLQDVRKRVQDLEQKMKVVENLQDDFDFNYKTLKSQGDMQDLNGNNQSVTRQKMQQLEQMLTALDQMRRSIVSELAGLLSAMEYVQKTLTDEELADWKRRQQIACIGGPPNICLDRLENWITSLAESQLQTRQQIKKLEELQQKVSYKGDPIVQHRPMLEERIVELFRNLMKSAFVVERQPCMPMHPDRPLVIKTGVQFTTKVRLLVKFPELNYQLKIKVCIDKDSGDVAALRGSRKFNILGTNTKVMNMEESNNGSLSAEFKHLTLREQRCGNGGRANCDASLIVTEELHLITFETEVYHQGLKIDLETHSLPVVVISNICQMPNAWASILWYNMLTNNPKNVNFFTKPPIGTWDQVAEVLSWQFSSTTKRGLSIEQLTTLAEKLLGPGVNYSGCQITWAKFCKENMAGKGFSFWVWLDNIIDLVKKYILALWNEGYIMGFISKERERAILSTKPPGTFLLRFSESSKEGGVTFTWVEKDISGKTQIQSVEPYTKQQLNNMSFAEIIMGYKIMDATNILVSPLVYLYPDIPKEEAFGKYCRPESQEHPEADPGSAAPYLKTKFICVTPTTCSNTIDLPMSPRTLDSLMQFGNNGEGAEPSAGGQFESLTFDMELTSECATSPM
# Transcription factor Sp1 (Homo sapiens), sequence (P08047 whole entry, looked up): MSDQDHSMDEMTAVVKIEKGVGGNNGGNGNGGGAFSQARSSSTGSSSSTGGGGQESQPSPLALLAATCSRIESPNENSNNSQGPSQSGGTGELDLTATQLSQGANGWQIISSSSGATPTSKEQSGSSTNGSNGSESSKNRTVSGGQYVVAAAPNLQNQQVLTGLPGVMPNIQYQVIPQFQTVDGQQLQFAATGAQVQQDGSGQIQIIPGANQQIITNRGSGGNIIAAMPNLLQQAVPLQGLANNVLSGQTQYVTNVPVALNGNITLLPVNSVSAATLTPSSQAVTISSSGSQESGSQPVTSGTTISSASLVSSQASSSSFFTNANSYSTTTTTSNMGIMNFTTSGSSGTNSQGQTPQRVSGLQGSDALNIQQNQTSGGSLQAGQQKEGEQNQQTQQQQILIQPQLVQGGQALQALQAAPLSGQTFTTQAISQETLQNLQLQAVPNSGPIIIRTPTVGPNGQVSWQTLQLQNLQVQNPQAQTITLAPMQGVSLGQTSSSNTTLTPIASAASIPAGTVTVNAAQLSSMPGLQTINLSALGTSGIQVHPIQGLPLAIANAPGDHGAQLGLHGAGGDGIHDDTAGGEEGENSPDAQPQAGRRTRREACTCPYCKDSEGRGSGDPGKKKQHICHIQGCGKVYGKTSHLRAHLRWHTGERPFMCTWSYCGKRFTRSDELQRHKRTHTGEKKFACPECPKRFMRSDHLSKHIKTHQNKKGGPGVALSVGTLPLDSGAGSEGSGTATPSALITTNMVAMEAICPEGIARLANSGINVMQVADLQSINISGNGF
# Paired box protein Pax-6 (Homo sapiens), sequence (P26367 whole entry, looked up): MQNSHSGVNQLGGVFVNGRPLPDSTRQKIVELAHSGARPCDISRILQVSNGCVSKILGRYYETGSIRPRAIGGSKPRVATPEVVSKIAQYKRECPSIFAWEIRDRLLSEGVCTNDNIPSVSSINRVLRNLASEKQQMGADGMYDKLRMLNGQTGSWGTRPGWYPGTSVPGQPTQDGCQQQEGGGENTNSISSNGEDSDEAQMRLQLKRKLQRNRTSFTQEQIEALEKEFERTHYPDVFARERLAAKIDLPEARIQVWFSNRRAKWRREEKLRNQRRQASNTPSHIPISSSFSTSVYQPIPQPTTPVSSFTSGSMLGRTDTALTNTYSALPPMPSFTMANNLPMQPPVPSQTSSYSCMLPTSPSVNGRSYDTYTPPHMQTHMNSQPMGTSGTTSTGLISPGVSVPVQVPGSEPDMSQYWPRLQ
# Glucocorticoid receptor (Homo sapiens), sequence (P04150 whole entry, looked up, the tested form may be a part): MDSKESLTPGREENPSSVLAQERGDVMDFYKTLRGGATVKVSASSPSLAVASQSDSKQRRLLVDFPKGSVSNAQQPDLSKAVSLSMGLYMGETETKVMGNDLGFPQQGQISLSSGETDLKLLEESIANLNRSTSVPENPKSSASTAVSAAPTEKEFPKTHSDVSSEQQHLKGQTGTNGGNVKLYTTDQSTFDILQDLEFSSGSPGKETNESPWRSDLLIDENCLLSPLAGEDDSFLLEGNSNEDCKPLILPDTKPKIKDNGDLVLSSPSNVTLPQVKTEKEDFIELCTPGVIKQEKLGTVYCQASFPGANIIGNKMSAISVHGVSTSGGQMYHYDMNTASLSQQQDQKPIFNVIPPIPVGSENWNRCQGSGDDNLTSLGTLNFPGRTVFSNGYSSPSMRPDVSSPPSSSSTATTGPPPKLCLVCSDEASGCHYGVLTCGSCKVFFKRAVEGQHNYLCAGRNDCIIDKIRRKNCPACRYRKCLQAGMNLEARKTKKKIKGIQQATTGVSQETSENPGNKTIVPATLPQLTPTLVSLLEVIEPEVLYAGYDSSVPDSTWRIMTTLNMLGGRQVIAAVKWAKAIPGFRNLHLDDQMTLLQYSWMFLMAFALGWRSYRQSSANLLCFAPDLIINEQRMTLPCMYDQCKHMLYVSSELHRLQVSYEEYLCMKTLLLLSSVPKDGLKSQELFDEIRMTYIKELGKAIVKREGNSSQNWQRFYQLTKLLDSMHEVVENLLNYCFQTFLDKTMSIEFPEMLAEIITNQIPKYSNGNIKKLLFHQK
# X-box-binding protein 1 (Homo sapiens), sequence (P17861 whole entry, looked up): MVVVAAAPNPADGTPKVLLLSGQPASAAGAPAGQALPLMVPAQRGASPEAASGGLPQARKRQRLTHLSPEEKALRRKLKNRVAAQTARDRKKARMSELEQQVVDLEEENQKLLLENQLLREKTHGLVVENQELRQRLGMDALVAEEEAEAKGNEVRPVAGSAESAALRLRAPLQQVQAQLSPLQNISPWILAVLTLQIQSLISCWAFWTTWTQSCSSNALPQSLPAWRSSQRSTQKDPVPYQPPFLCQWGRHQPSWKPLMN
# Bile acid receptor (Homo sapiens), sequence (Q96RI1 whole entry, looked up, the tested form may be a part): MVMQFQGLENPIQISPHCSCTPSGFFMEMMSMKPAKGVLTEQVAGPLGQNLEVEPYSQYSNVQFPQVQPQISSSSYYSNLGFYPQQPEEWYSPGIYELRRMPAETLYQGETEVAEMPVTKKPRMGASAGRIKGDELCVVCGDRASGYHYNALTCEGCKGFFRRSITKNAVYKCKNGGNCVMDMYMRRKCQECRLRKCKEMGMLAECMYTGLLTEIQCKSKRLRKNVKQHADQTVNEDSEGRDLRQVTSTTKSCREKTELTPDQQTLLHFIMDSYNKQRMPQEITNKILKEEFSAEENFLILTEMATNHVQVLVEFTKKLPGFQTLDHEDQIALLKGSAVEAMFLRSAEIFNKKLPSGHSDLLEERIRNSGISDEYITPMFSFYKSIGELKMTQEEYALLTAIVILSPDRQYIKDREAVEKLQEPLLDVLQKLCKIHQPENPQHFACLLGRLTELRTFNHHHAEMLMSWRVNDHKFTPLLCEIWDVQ
# Estrogen-related receptor gamma (Homo sapiens), sequence (P62508 whole entry, looked up, the tested form may be a part): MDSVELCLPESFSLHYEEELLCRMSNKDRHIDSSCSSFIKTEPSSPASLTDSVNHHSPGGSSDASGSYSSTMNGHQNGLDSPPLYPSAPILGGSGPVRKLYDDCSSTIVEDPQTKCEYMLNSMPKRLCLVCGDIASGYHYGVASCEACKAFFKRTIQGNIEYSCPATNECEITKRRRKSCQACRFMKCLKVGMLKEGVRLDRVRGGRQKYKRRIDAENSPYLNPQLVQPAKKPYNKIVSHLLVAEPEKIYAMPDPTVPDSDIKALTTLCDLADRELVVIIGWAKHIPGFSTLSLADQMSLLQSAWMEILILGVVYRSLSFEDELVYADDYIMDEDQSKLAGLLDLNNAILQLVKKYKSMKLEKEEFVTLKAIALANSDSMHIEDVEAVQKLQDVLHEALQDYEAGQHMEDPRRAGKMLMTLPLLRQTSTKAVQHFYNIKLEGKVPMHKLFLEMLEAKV
compound,measurement,setting,value
C1N2CN3CN1CN(C2)C3,outcome,[1],inactive
same,outcome,[2],inactive
same,outcome,[3],inactive
same,outcome,[4],inactive
same,outcome,[5],inactive
same,outcome,[6],inactive
same,outcome,[7],inactive
same,outcome,[8],inactive
same,outcome,[9],inactive
same,outcome,[10],inactive
same,outcome,[11],inactive
same,outcome,[12],inactive
same,outcome,[13],inactive
O=P(OC(CCl)CCl)(OC(CCl)CCl)OC(CCl)CCl,AC50,[1],46.9 µM (active)
same,AC50,[2],0.371 µM (active)
same,outcome,[3],inactive
same,outcome,[4],inactive
same,outcome,[5],inactive
same,AC50,[6],24.4 µM (active)
same,AC50,[7],188 µM (active)
same,outcome,[8],inactive
same,AC50,[14],100 µM (active)
same,outcome,[9],inactive
same,outcome,[10],inactive
same,AC50,[11],3.53 µM (active)
same,AC50,[12],100 µM (active)
CCC(C)(C)C(=O)O[C@H]1C[C@@H](C)C=C2C=C[C@H](C)[C@H](CC[C@@H]3C[C@@H](O)CC(=O)O3)[C@H]21,outcome,[1],inactive
same,outcome,[3],inactive
same,outcome,[15],inactive
same,outcome,[4],inactive
same,outcome,[5],inactive
same,AC50,[6],0.0317 µM (active)
same,outcome,[7],inactive
same,outcome,[8],inactive
same,outcome,[9],inactive
same,outcome,[10],inactive
same,outcome,[11],inactive
same,outcome,[12],inactive
same,outcome,[13],inactive
same,outcome,[16],inactive
Cc1[nH]cnc1C[C@H]1CCc2c(C)c3ccccc3n2C1=O,AC50,[1],37.2 µM (active)
same,AC50,[2],7.57 µM (active)
same,outcome,[4],inactive
same,outcome,[5],inactive
same,outcome,[6],inactive
same,outcome,[7],inactive
same,AC50,[8],29.7 µM (active)
same,AC50,[9],40.8 µM (active)
same,outcome,[10],inactive
same,AC50,[11],29.7 µM (active)
same,AC50,[12],20.4 µM (active)
same,outcome,[17],inactive
same,outcome,[16],inactive
same,outcome,[18],inactive
CC(C)CC(C)(O)C#CC(C)(O)CC(C)C (stereo not drawn),outcome,[1],inactive
same,AC50,[2],12.7 µM (active)
same,outcome,[15],inactive
same,outcome,[4],inactive
same,outcome,[5],inactive
same,outcome,[6],inactive
same,outcome,[7],inactive
same,outcome,[8],inactive
same,outcome,[14],inactive
same,outcome,[9],inactive
same,outcome,[10],inactive
same,outcome,[11],inactive
same,outcome,[12],inactive
same,outcome,[13],inactive
same,outcome,[16],inactive
CC(C)=CCC/C(C)=C/CO,outcome,[1],inactive
same,outcome,[2],inactive
same,outcome,[4],inactive
same,outcome,[5],inactive
same,outcome,[6],inactive
same,outcome,[7],inactive
same,outcome,[8],inactive
same,outcome,[14],inactive
same,outcome,[9],inactive
same,outcome,[10],inactive
same,outcome,[11],inactive
same,outcome,[12],inactive
same,outcome,[16],inactive
Nc1cccc(N)c1,outcome,[1],inactive
same,outcome,[2],inactive
same,outcome,[4],inactive
same,outcome,[5],inactive
same,outcome,[6],inactive
same,outcome,[7],inactive
same,outcome,[8],inactive
same,outcome,[14],inactive
same,outcome,[9],inactive
same,outcome,[10],inactive
same,outcome,[11],inactive
same,outcome,[12],inactive
same,outcome,[13],inactive
same,outcome,[18],inactive
CCCCCCc1ccc(O)cc1O,AC50,[1],51.1 µM (active)
same,outcome,[2],inactive
same,AC50,[15],42 µM (active)
same,outcome,[4],inactive
same,outcome,[5],inactive
same,outcome,[6],inactive
same,outcome,[7],inactive
same,outcome,[8],inactive
same,outcome,[9],inactive
same,outcome,[10],inactive
same,AC50,[11],38.7 µM (active)
same,AC50,[12],55.3 µM (active)
same,outcome,[16],inactive
COc1ccc(-n2nc(C(F)F)cc2-c2ccc(S(C)=O)cc2)cc1 (stereo not drawn),outcome,[1],inactive
same,AC50,[2],26.6 µM (active)
same,outcome,[3],inactive
same,outcome,[4],inactive
same,outcome,[5],inactive
same,AC50,[6],126 µM (active)
same,outcome,[7],inactive
same,outcome,[8],inactive
same,outcome,[9],inactive
same,outcome,[10],inactive
same,outcome,[11],inactive
same,outcome,[12],inactive
same,outcome,[13],inactive
same,outcome,[16],inactive

# Reference: PubChem BioAssay (EPA / NIEHS)
